About 79,000 compounds went through this panel and 15% of them were active in at least one assay; those are over-represented in the sample as a whole. A number with no mark means an inactive call. The source made the active and inactive calls. No stated cut-off is given here; in the data, active means growth inhibition above about 70%; inactive means the rest.
Test: NCI Yeast Anticancer Drug Screen. Data for the wt1 strain (AID 149);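 further: 0% = growth of vehicle-treated wt1 cultures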
Settings: S. cerevisiae wt1 strain (SPY 50644) growth inhibition; at 11.0 µM; hits give high values
Outline: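 Vehicle-normalised growth inhibition; strain wt1; compound exposure.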

Row | SMILES | growth inhibition
1 | CCN(CC)CC[n+]1ccc2c(C)c3[nH]c4ccc(O)cc4c3c(C)c2c1 | 3%
2 | O=[n+]1c2ccc(Cl)cc2n([O-])c2ccc(Cl)cc21 | 2%
3 | CCOP(=O)(OCC)C(Cc1ccccc1)N=C(c1ccccc1)c1ccccc1 (stereo not drawn) | -5%
4 | CC[C@@]1(O)C(=O)OCc2c1cc1n(c2=O)Cc2cc3c(N)cccc3nc2-1 | 7%
5 | COC1C=COC2(C)Oc3c(C)c(O)c4c(c3C2=O)/C(=N/C2CCC(O)OC2C)C=C(NC(=O)/C(C)=C\C(=O)C2CC2C(O)C(C)C(O)C(C)C(OC(C)=O)C1C)C4=O (stereo not drawn) | 1%
6 | COc1cc2c(c(OC)c1OC)-c1c(cc3c(c1OC)OCO3)CC(C)C(C)(O)C2OC(=O)c1ccccc1 (stereo not drawn) | -10%
7 | O=c1ssc2ncccc12 | 11%
8 | O=C1C2C(C(=O)N1c1ccc(OCc3ccccc3)cc1)C1c3ccccc3C2C2CCCCN21 (stereo not drawn) | -10%
9 | COc1ccc(-c2cn(-c3ccc(I)cc3)c3ncnc(N)c23)cc1 | -10%
10 | CCOC(=O)C(NC(=O)c1ccccc1)(N1CCN(c2cc3c(cc2F)c(=O)c(C(=O)O)cn3C2CC2)CC1)C(F)(F)F (stereo not drawn) | -1%
11 | C/C(=N\O)C1CC2C=C(C#N)C1N(Cc1ccccc1)C2 (stereo not drawn) | 1%
12 | CC/C(=C(\c1ccccc1)c1ccc(OCCN(C)C)cc1)c1ccccc1 | 22%
13 | COc1ccccc1N=NC(C(=O)c1ccccc1)C(=O)c1ccccc1 | 13%
14 | CC(O)C(O)C(O)C(/C=N\Nc1ccccc1)=N/Nc1ccccc1 (stereo not drawn) | 13%
15 | COc1ccc(/C=C2\SC(=S)N(/C=C/c3nc4ccccc4[nH]c3=O)C2=O)cc1OC | 10%
16 | N#CN=Nc1cc(Cl)c(N=NC#N)cc1Cl | -6%
17 | Cc1ccc(S(=O)(=O)Oc2cc(Cl)c(Cl)cc2Cl)cc1 | -7%
18 | c1ccc2c(c1)Oc1cccc3cccc-2c13 | -8%
19 | O=C(c1ccc(Cl)cc1Cl)C(Cl)Cl | 3%
20 | CC(C)C1=CCC2C(=C1)CCC1C(C)(C(=O)O)CCCC21C (stereo not drawn) (tested in a mixture with another compound) | 12%

Row | SMILES | growth inhibition
21 | COc1cc(/C=C2\CCc3ccccc3C2=O)cc(OC)c1OC | -2%
22 | CC(=O)[O][Bi]([c]1ccccc1)[c]1ccccc1 | 23%
23 | S=C(N/N=C/c1ccccn1)Nc1ccc(Cl)cc1 | -5%
24 | COc1cc(CC2CC(c3ccc4c(c3)OCO4)OC2=O)cc(OC)c1OC (stereo not drawn) | -4%
25 | CNC1C(OC2C(OC3C(O)C(O)C(N=C(N)N)C(O)C3N=C(N)N)OC(C)C2(O)CO)OC(CO)C(O)C1O (stereo not drawn) | -4%
26 | NNC(=O)CCc1ccc2ccc3ccccc3c2c1 | 3%
27 | Oc1ccc2ccccc2c1C(c1ccc(Cl)cc1)c1c(O)ccc2ccccc12 | 2%
28 | CCCCN(CCCC)CCSc1ccc(Cl)cc1 | 12%
29 | CCC(C)COC(=O)c1ccc(N=Cc2ccc(C=Nc3ccc(C(=O)OCC(C)CC)cc3)cc2)cc1 (stereo not drawn) | -2%
30 | CC1(C)C(=O)OC(n2cc(F)c(=O)[nH]c2=O)C1=O (stereo not drawn) | -18%
31 | O=[N+]([O-])CC(SCc1ccccc1)c1ccc2c(c1)OCO2 (stereo not drawn) | 70% (active)
32 | COc1cc2c(cc1[N+](=O)[O-])C(=O)C(Br)(Br)CCC2 | 91% (active)
33 | OCC1OC(OCC(O)C(O)C(O)C(/C=N/Nc2ccccc2)=N/Nc2ccccc2)C(O)C(O)C1O (stereo not drawn) | 21%
34 | COc1ccc(N=C2C(=O)Nc3ccc(Br)cc32)cc1 | 9%
35 | Cn1c(=O)c2ccccc2c2ccccc21 | -10%
36 | CC[n+]1ccc2c(C)c3[nH]c4ccc(O)cc4c3c(C)c2c1 | 3%
37 | CC(=O)ON1C(=O)c2cccc3cccc(c23)C1=O | 76% (active)
38 | COc1ccc2ccc3ccccc3c2c1C=O | -5%
39 | OC1CCCc2c1cc1ccc3cccc4ccc2c1c34 (stereo not drawn) | 99% (active)

Same assay, conditions: S. cerevisiae wt1 strain (SPY 50644) growth inhibition; at 33.0 µM; hits give high values

Row | SMILES | growth inhibition
40 | CCN(CC)CC[n+]1ccc2c(C)c3[nH]c4ccc(O)cc4c3c(C)c2c1 | 4%
41 | O=[n+]1c2ccc(Cl)cc2n([O-])c2ccc(Cl)cc21 | 7%
42 | CCOP(=O)(OCC)C(Cc1ccccc1)N=C(c1ccccc1)c1ccccc1 (stereo not drawn) | 95% (active)
43 | CC[C@@]1(O)C(=O)OCc2c1cc1n(c2=O)Cc2cc3c(N)cccc3nc2-1 | 8%
44 | COC1C=COC2(C)Oc3c(C)c(O)c4c(c3C2=O)/C(=N/C2CCC(O)OC2C)C=C(NC(=O)/C(C)=C\C(=O)C2CC2C(O)C(C)C(O)C(C)C(OC(C)=O)C1C)C4=O (stereo not drawn) | -1%
45 | COc1cc2c(c(OC)c1OC)-c1c(cc3c(c1OC)OCO3)CC(C)C(C)(O)C2OC(=O)c1ccccc1 (stereo not drawn) | 7%
46 | O=c1ssc2ncccc12 | 47%
47 | O=C1C2C(C(=O)N1c1ccc(OCc3ccccc3)cc1)C1c3ccccc3C2C2CCCCN21 (stereo not drawn) | -10%
48 | COc1ccc(-c2cn(-c3ccc(I)cc3)c3ncnc(N)c23)cc1 | -11%
49 | CCOC(=O)C(NC(=O)c1ccccc1)(N1CCN(c2cc3c(cc2F)c(=O)c(C(=O)O)cn3C2CC2)CC1)C(F)(F)F (stereo not drawn) | 0%
50 | C/C(=N\O)C1CC2C=C(C#N)C1N(Cc1ccccc1)C2 (stereo not drawn) | -1%
51 | CC/C(=C(\c1ccccc1)c1ccc(OCCN(C)C)cc1)c1ccccc1 | 98% (active)
52 | COc1ccccc1N=NC(C(=O)c1ccccc1)C(=O)c1ccccc1 | 96% (active)
53 | CC(O)C(O)C(O)C(/C=N\Nc1ccccc1)=N/Nc1ccccc1 (stereo not drawn) | 8%
54 | COc1ccc(/C=C2\SC(=S)N(/C=C/c3nc4ccccc4[nH]c3=O)C2=O)cc1OC | 40%
55 | N#CN=Nc1cc(Cl)c(N=NC#N)cc1Cl | -3%
56 | Cc1ccc(S(=O)(=O)Oc2cc(Cl)c(Cl)cc2Cl)cc1 | -9%
57 | c1ccc2c(c1)Oc1cccc3cccc-2c13 | 3%
58 | O=C(c1ccc(Cl)cc1Cl)C(Cl)Cl | 56%
59 | CC(C)C1=CCC2C(=C1)CCC1C(C)(C(=O)O)CCCC21C (stereo not drawn) (tested in a mixture with another compound) | 41%

Row | SMILES | growth inhibition
60 | COc1cc(/C=C2\CCc3ccccc3C2=O)cc(OC)c1OC | 11%
61 | CC(=O)[O][Bi]([c]1ccccc1)[c]1ccccc1 | 90% (active)
62 | S=C(N/N=C/c1ccccn1)Nc1ccc(Cl)cc1 | 8%
63 | COc1cc(CC2CC(c3ccc4c(c3)OCO4)OC2=O)cc(OC)c1OC (stereo not drawn) | -3%
64 | CNC1C(OC2C(OC3C(O)C(O)C(N=C(N)N)C(O)C3N=C(N)N)OC(C)C2(O)CO)OC(CO)C(O)C1O (stereo not drawn) | 10%
65 | NNC(=O)CCc1ccc2ccc3ccccc3c2c1 | 3%
66 | Oc1ccc2ccccc2c1C(c1ccc(Cl)cc1)c1c(O)ccc2ccccc12 | 55%
67 | CCCCN(CCCC)CCSc1ccc(Cl)cc1 | 31%
68 | CCC(C)COC(=O)c1ccc(N=Cc2ccc(C=Nc3ccc(C(=O)OCC(C)CC)cc3)cc2)cc1 (stereo not drawn) | -1%
69 | CC1(C)C(=O)OC(n2cc(F)c(=O)[nH]c2=O)C1=O (stereo not drawn) | -36%
70 | O=[N+]([O-])CC(SCc1ccccc1)c1ccc2c(c1)OCO2 (stereo not drawn) | 98% (active)
71 | COc1cc2c(cc1[N+](=O)[O-])C(=O)C(Br)(Br)CCC2 | 99% (active)
72 | OCC1OC(OCC(O)C(O)C(O)C(/C=N/Nc2ccccc2)=N/Nc2ccccc2)C(O)C(O)C1O (stereo not drawn) | 24%
73 | COc1ccc(N=C2C(=O)Nc3ccc(Br)cc32)cc1 | 14%
74 | Cn1c(=O)c2ccccc2c2ccccc21 | 11%
75 | CC[n+]1ccc2c(C)c3[nH]c4ccc(O)cc4c3c(C)c2c1 | 9%
76 | CC(=O)ON1C(=O)c2cccc3cccc(c23)C1=O | 96% (active)
77 | COc1ccc2ccc3ccccc3c2c1C=O | -4%
78 | OC1CCCc2c1cc1ccc3cccc4ccc2c1c34 (stereo not drawn) | 98% (active)
